# Only some compounds are listed: those with a hit (about 6.7% of all), similar ones and a draw of the others.
# T cruzi growth-1: T. cruzi intracellular proliferation inhibitors, primary screen, cell-based, beta-gal Tulahuen parasites, NIH3T3 host, luminescence | inhibition, % at 8.34 µM | AID 624255, 2012 | T. cruzi beta-gal in NIH3T3, GalScreen luminescence, 90 h | 5.9% of 77,000 active;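 active = mean inhibition above about 93%, with at least 55% of replicates each passing it, limit read from the data, passing the limit was not always enough; inconclusive = only one of those two conditions holds; inactive = neither condition holds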
# Pf Dd2 inh: P. falciparum Dd2 growth inhibitors, primary screen, SYBR Green fluorescence, single dose replicates. activity change, % at 10 µM. 72 h; hits give low values. 2.3% of 94,000 active; in the data active = activity change below about -80%; inconclusive = no clear call, values can overlap the other calls
# C diff growth: C. difficile growth inhibitors, primary screen, HTS; Clostridium difficile clinical isolate growth, OD600, 24 h; hits give low values; 0.25% of 86,000 active; growth activity, negative = inhibition, % at 16 µg/mL (by protocol);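 active = mean growth activity at or below -80% and every replicate also at or below -80%; inconclusive = mean at or below -80% but some replicate above -80%; inactive = mean growth activity above -80%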
# T cruzi growth-2: T. cruzi intracellular proliferation inhibitors, confirmation, cell-based, NIH3T3 host, beta-gal parasite, luminescence, cherry-pick. shares compounds with T cruzi growth-1. T. cruzi beta-gal in NIH3T3, GalScreen luminescence, 90 h. inhibition, % at 8.35 µM. 72% of 5,600 active;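 active = mean replicate inhibition above about 95% and at least 55% of replicates individually reaching it, limit read from the data; inconclusive = only one of the two criteria is met; inactive = neither criterion is met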
# T cruzi growth-3: inhibitors of intracellular T. cruzi replication, confirmation, NIH3T3 host cells, beta-gal parasites, cherry-pick, set 2; 21% of 5,600 active; AID 651740, 2012; shares compounds with T cruzi growth-1; T. cruzi beta-gal in NIH3T3, GalScreen luminescence, 90 h; inhibition, % at 2.09 µM;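 active = mean inhibition above about 95%, with at least 55% of replicates also reaching it, limit read from the data; inconclusive = meets just one of the two conditions; inactive = meets neither condition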
# 3T3 cytotox: cytotoxicity in mouse NIH/3T3 fibroblasts, confirmation, cytotoxicity control for T. cruzi proliferation inhibitor project, cell-based, cherry-pick, single point. shares compounds with T cruzi growth-1. NIH/3T3 viability, CellTiter-Glo ATP luminescence, 90 h. cytotoxicity (signal decrease), % at 8.35 µM. 14% of 5,600 active. AID 651742, 2012;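 active = mean signal decrease across replicates above about 35% based on untreated-well scatter, with enough replicates individually passing, limit read from the data; inconclusive = no rule stated though some were filed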
# NIH3T3 tox 2: NIH/3T3 fibroblast cytotoxicity, confirmation, cytotoxicity control, cell-based, cherry-pick, single point, set 2; inhibition, % at 24.9 µM; NIH/3T3 viability, CellTiter-Glo ATP luminescence, 90 h; shares compounds with T cruzi growth-1; 56% of 5,600 active; AID 651744, 2012;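 active = mean loss of cell viability signal at or above a set limit, and enough replicates individually reaching it; inconclusive = meets only the mean limit or only the replicate share; inactive = meets neither condition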
# Numbers stand for hits; 0 = inactive; ? = inconclusive; - = no result given.
SMILES,T cruzi growth-1,Pf Dd2 inh,C diff growth,T cruzi growth-2,T cruzi growth-3,3T3 cytotox,NIH3T3 tox 2
C[C@H]1CN([C@@H](C)CO)S(=O)(=O)c2ccc(C#Cc3ccccn3)cc2O[C@H]1CN(C)Cc1ccc(F)cc1,116,0,0,103,0,0,37
CC(C)NC(=O)Nc1ccc2c(c1)C(=O)N([C@@H](C)CO)C[C@@H](C)[C@H](CN(C)C(=O)Nc1ccc(F)cc1)OCCCC[C@H](C)O2,0,0,0,-,-,-,-
C[C@@H]1CCCCO[C@@H](CN(C)Cc2ccc(C(F)(F)F)cc2)[C@@H](C)CN([C@H](C)CO)C(=O)c2cc(NC(=O)CCC(F)(F)F)ccc2O1,0,0,0,-,-,-,-
C[C@H](CO)N1C[C@H](C)[C@@H](CN(C)Cc2ccc(C(F)(F)F)cc2)OCCCC[C@H](C)Oc2ccc(NC(=O)CCCN(C)C)cc2C1=O,0,0,0,-,-,-,-
COCC(=O)Nc1ccc2c(c1)OC[C@@H](C)N(Cc1ccccc1F)C[C@H](C)[C@@H](OC)CN(C)C2=O,-,0,0,-,-,-,-
C[C@H]1CN([C@@H](C)CO)S(=O)(=O)c2ccc(C#Cc3ccc(F)cc3)cc2O[C@@H]1CN(C)S(C)(=O)=O,121.6,0,0,102.2,0,?,86.9
Cc1ccc(-c2ccc3c(c2)O[C@H](CN(C)C(=O)C2CCC2)[C@@H](C)CN([C@H](C)CO)S3(=O)=O)cc1,0,0,0,-,-,-,-
CC(C)NC(=O)N1[C@H](CO)[C@@H](c2ccc(C#CC3CCCCC3)cc2)[C@@H]1C#N,99,0,0,0,105,0,105
CC(C)NC(=O)N(C)C[C@H]1Oc2cc(C#CC3CC3)ccc2S(=O)(=O)N([C@@H](C)CO)C[C@H]1C,0,0,0,-,-,-,-
COc1cccc(CNC(=O)C[C@@H]2C=C[C@H](NS(=O)(=O)c3ccccc3OC)[C@@H](CO)O2)c1,0,0,0,-,-,-,-
O=C(C[C@@H]1C[C@@H]2c3cc(NC(=O)c4cccnc4)ccc3O[C@@H]2[C@H](CO)O1)NCc1ccccc1,0,0,-,-,-,-,-
CCCNC(=O)N1CC2(C1)CN(C(C)=O)[C@@H](CO)c1c2c2ccc(OC)cc2n1C,-,0,0,-,-,-,-
C[C@H]1CN([C@@H](C)CO)C(=O)c2c(c3ccccc3n2C)-c2ccccc2CO[C@H]1CN(C)S(=O)(=O)c1cccs1,0,0,0,-,-,-,-
N#C[C@@H]1[C@H](c2ccc(-c3cncnc3)cc2)[C@H](CO)N1C(=O)C1CCC1,101,0,0,0,0,0,0
O=C(C[C@H]1CC[C@H]2[C@@H](COC[C@H](O)CN2S(=O)(=O)c2ccc(Cl)cc2)O1)NCCN1CCCCC1,-,0,0,-,-,-,-
O=C(C[C@H]1C[C@@H]2c3cc(NC(=O)NC4CCCCC4)ccc3O[C@@H]2[C@@H](CO)O1)NCCc1ccccc1,0,0,-,-,-,-,-
Cc1noc(C)c1S(=O)(=O)N(C)C[C@@H]1OCCCC[C@@H](C)Oc2ccc(NC(=O)NC(C)C)cc2C(=O)N([C@@H](C)CO)C[C@H]1C,0,0,0,-,-,-,-
C[C@H](CO)N1C[C@H](C)[C@@H](CN(C)Cc2cccnc2)OCc2ccccc2-c2c(n(C)c3ccccc23)C1=O,?,0,0,0,0,0,0
C[C@@H]1CN([C@H](C)CO)C(=O)c2cc(/C=C/c3ccccc3)cnc2O[C@@H]1CN(C)S(=O)(=O)c1ccccc1F,0,0,0,-,-,-,-
C[C@H](NC(=O)N(C)C[C@H]1OCc2ccccc2-c2ccccc2C(=O)N([C@@H](C)CO)C[C@@H]1C)c1ccccc1,0,0,0,-,-,-,-
C[C@H](CO)N1C[C@H](C)[C@H](CN(C)C(=O)Nc2ccccc2)Oc2ncc(-c3cccc(C(F)(F)F)c3)cc2C1=O,0,0,0,-,-,-,-
Cc1ccc(S(=O)(=O)Nc2ccc3c(c2)C(=O)N([C@@H](C)CO)C[C@@H](C)[C@H](CN(C)C(=O)Nc2ccc(C(F)(F)F)cc2)OCCCC[C@@H](C)O3)cc1,99.9,0,0,102.1,112.7,0,36.3
Cc1noc(C)c1NC(=O)Nc1ccc2c(c1)C(=O)N([C@H](C)CO)C[C@@H](C)[C@H](CN(C)Cc1ccc(C(F)(F)F)cc1)OCCCC[C@H](C)O2,?,0,0,114,0,0,69
C[C@H]1CN([C@@H](C)CO)S(=O)(=O)c2ccc(C#CC3CC3)cc2O[C@H]1CN(C)Cc1ccc(F)cc1,-,0,0,-,-,-,-
O=C(Nc1ccc(F)cc1)N1C[C@H]2[C@@H](c3ccccc31)[C@@H](CO)N2C(=O)c1ccccn1,0,0,0,-,-,-,-
SMILES,T cruzi growth-1,Pf Dd2 inh,C diff growth,T cruzi growth-2,T cruzi growth-3,3T3 cytotox,NIH3T3 tox 2
COC(=O)[C@H]1COC(c2ccc(OCCCO)cc2)=N1,-,-,0,-,-,-,-
C[C@@H]1CN([C@H](C)CO)C(=O)Cc2cc(NS(=O)(=O)c3ccc(Cl)cc3)ccc2O[C@H]1CN(C)Cc1ccc(C(=O)Nc2ccccc2N)cc1,-,0,0,-,-,-,-
COc1cccc(C#Cc2ccc([C@@H]3[C@@H](C#N)N(C(=O)C4CCC4)[C@H]3CO)cc2)c1,0,0,0,-,-,-,-
O=C(Nc1ccc(F)cc1)N1CCCCN2[C@H](CO)[C@@H](c3ccc(-c4ccccc4F)cc3)[C@@H]2C1,112,0,0,101,104,0,104
CO[C@H](CN(C)Cc1cc(F)ccc1F)[C@H](C)CN(C(=O)Nc1ccc(F)cc1)[C@H](C)CO,0,0,-,-,-,-,-
CC(=O)N1CCCCN2[C@H](C1)[C@@H](c1ccc(-c3ccc(C)cc3)cc1)[C@@H]2CO,111,0,0,0,0,0,0
CC(C)CC#Cc1cnc2c(c1)C(=O)N([C@H](C)CO)C[C@@H](C)[C@H](CN(C)C(=O)c1ccc3c(c1)OCO3)O2,0,0,0,-,-,-,-
CCCNC(=O)Nc1ccc2c(c1)C(=O)N(C)C[C@H](OC)[C@@H](C)CN(CC1CCCC1)[C@@H](C)CO2,0,-,-,-,-,-,-
C[C@@H]1CN([C@H](C)CO)C(=O)c2cc(C#Cc3ccccc3)cnc2O[C@H]1CN(C)C(=O)CN(C)C,0,?,0,-,-,-,-
O=C(C1CCC1)N1CC2(C1)[C@H](c1ccccc1)[C@@H](CO)N2C(=O)CC1CC1,-,0,0,-,-,-,-
C[C@H](CO)N1C[C@H](C)[C@H](CN(C)S(=O)(=O)c2cccs2)Oc2ccc(NC(=O)Nc3ccc(C(F)(F)F)cc3)cc2C1=O,114.9,0,0,103.1,0,0,99.6

# Bioassay records: PubChem, Broad Institute
